# “And” between values parts separate entries of the source, which are not always exact repeats. Identical values can stand only once.
# Legend:
# Type in all cases: functional
# [1] = target: Solute carrier family 2, facilitated glucose transporter member 1 (Homo sapiens) (UniProt P11166); experiment: ST_JUDE_LEISH: Cytotoxicity at 2uM final concentration against transgenic Leishmania Mexicana promastigotes LmGLUT1 that are glucose transport deficient and complemented with the human glucose transporter GLUT1. Activity is measured by DNA content using SYBR green in vitro
# Solute carrier family 2, facilitated glucose transporter member 1 (Homo sapiens), sequence (P11166 whole entry): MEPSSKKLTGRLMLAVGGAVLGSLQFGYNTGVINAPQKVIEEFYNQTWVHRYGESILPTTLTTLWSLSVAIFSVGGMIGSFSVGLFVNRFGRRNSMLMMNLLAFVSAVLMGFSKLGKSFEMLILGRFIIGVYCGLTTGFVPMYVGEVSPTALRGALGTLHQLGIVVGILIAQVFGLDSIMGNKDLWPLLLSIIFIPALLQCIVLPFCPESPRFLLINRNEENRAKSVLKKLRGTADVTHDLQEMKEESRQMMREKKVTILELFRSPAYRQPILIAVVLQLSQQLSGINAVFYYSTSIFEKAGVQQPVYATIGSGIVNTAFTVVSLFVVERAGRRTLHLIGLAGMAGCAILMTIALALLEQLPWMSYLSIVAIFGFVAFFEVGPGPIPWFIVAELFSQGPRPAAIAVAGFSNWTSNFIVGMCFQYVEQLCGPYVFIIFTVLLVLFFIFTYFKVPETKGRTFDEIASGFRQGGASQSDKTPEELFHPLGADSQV
# [2] = target: Hexose transporter 1 (Plasmodium falciparum) (UniProt O97467); experiment: ST_JUDE_LEISH: Cytotoxicity at 2uM final concentration against transgenic Leishmania Mexicana promastigotes LmPfHT that are glucose transport deficient and complemented with the Plasmodium falciparum hexose transporter. Activity is measured by DNA content using SYBR green in vitro
# [3] = target: Glucose transporter (Leishmania mexicana) (UniProt O61059); experiment: ST_JUDE_LEISH: Cytotoxicity at 2uM final concentration against transgenic Leishmania Mexicana promastigotes LmGT2 that are glucose transport deficient and complemented with the L. Mexicana glucose transporter 2. Activity is measured by DNA content using SYBR green in vitro
Compound,inhibition [1],inhibition [2],inhibition [3]
CN1CCN(Cc2nc(-c3ccc4c(Nc5ccc(Oc6ccccc6)cc5)ccnc4c3)cs2)CC1,2.66%,2.64%,1.74%
COc1ccc(CN2CCCN(Cc3cccc(NC(=O)c4ccc(-c5ccccc5)cc4)c3)CC2)cc1,-0.75%,-1.14%,-4.3%
COc1ccc(C2CC(c3cccs3)=NN2C(=O)COc2cccc3c2CCCC3O)cc1OC (stereo not given),-1.84%,-0.04%,4.14%
CS(=O)(=O)c1cccc(-c2cnc(N)c3cc(-c4ccc(F)cc4)ccc23)c1,2.85%,1.64%,1.35%
Cc1cc(N2CCCCC2)nc2ccc(NC(=O)c3cncc(Br)c3)cc12,10.7%,9.8%,6.57%
COc1cc(Cc2cnc(N)nc2N)cc(OCCCCc2nnn[nH]2)c1OC,-0.47%,1.16%,-0.95%
COc1ccc2[nH]ccc(=NN=Cc3ccc(N(C)C)cc3)c2c1,2.69%,3.94%,0.57%
O=S(=O)(NCCN1CCCC1)c1ccc(-c2ccc(CNCc3ccc(F)cc3)cc2)s1,7.34%,5.54%,0.98%
CC(C)NCc1cccc(-c2ccc(-c3nc4cc(C(F)(F)F)ccc4[nH]3)cc2)c1,7.38%,6.19%,6.87%
COC(=O)c1ccc2nc(-c3cc(-c4cccc(-c5ccccc5)c4)cnc3N)[nH]c2c1,5.22%,5.28%,4.17%
O=C(NCCN1CCCCC1)c1cc2cc(-c3ccccc3)ccc2n1S(=O)(=O)c1ccccc1,71.9%,74.7%,55.4%
O=S(=O)(NCCCN1CCOCC1)c1ccc2nccc(Nc3ccc(Oc4ccccc4)cc3)c2c1,-1.16%,-0.87%,-0.94%
CCc1ccc(C2CCN(CCCCNC(=O)c3ccc(NC(=O)c4ccc(Cl)cc4)cc3)CC2)c(OC(C)=O)c1,3.29%,3.47%,3.54%
CC(C)N1CCN(C(=O)c2ccc(CN(C)CCCN3CCN(c4cccc(Cl)c4Cl)CC3)s2)CC1,0.58%,0.7%,0.8%
COc1ccc2nccc([C@@H](O)CN3CCC(NCc4ccc5nc[nH]c(=O)c5c4)CC3)c2c1,1.63%,-1.56%,-1.45%
CC1(C)NC(N)=NC(=N)N1OCCSc1ccccc1,2.9%,3.7%,3.37%
Cc1cccc(-n2c(Nc3ccc(C)c(Cl)c3)nc3ccc(S(=O)(=O)NC(C)C(C)C)cc32)c1 (stereo not given),2.71%,1.5%,-0.08%
O=C(NC1CCCCN(Cc2ccccc2O)C1)c1cc(F)cc(F)c1 (stereo not given),4.28%,5.08%,3.51%
CC(Cc1ccc(OCCN2CCN(c3ccc(Cl)cc3)CC2)cc1)NCC(O)c1cccc(C(F)(F)F)c1 (stereo not given),-2.36%,-1.57%,0.07%
CC1(C)N=C(NC(=O)c2ccc([N+](=O)[O-])cc2)N=C(N)N1OCc1ccc2ccccc2c1,3.85%,4.18%,-0.07%
O=C(NCCCCN1CCC(c2ccc3c(c2OCCO)CCCC3)CC1)c1ccc(-c2ccc(C(F)(F)F)cc2)cc1,-0.75%,0.12%,5.23%
Cc1cccc2nc(-c3ccc(-c4cccc(NC(=O)CCc5c[nH]cn5)c4)s3)[nH]c12,3.85%,2.05%,1.67%
FC(F)(F)c1ccc(CSc2ccc3nnc(-c4ccccn4)n3n2)cc1,9.17%,9.71%,7.64%
O=C(Nc1cccc(-c2nn3ccccc3c2-c2ccnc(Nc3ccc(-c4cc[nH]n4)cc3)n2)c1)c1c(F)cccc1F,6.17%,10.3%,1.44%

Compound,inhibition [1],inhibition [2],inhibition [3]
O=C(c1cccs1)N(Cc1cccc(-c2ccc(CNCCc3ccccc3)cc2)c1)C1CCN(Cc2ccccc2)CC1,9.9%,7.55%,9.34%
COc1cc2nc(N3CCC(CNC(=O)/C=C/c4cccc(C)c4)CC3)nc(N)c2cc1OC,7.71%,0.18%,-0.03%
O=C(NC(c1ccccc1)c1ccc2cccnc2c1O)c1ccccc1 (stereo not given),4.04%,6.18%,4.35%
Oc1cccc(-c2nc3cc(C4=NC5CCCCC5N4)ccc3[nH]2)c1 (stereo not given),3.58% and 0.07%,3.97% and -1.13%,2.39% and 0.63%
COc1cccc(CNC(=O)c2cc(CNCc3ccccc3)ccc2-c2cccc(CNCc3ccc(-c4ccccc4)cc3)c2)c1,3.83%,4.88%,6.21%
CCCC1N=C(N)N=C(N)N1c1ccc(OC)cc1 (stereo not given),1.53%,-0.34%,1.56%
CC(C)N1CCN(C(=O)c2ccc(CNCCCN3CCN(c4cccc(Cl)c4Cl)CC3)o2)CC1,-2.44%,-1.41%,-1.3%
CCCCCCc1cc2cc(-c3csc(C=Cc4ccccc4)n3)c(=O)oc2cc1O,9.95%,10.6%,9.7%
O=C(Nc1cccc(-c2ccc(CN3CCCC3)cc2)c1)c1cccc(Cl)c1,-0.6%,0.05%,0.25%
c1ccc(C23NC(=Nc4nc5ccccc5[nH]4)NC2(c2ccccc2)NC(=Nc2nc4ccccc4[nH]2)N3)cc1 (stereo not given),3.64%,3.18%,5.58%
Nc1ccncc1C(=O)NCCCCN1CCN(c2nsc3ccccc23)CC1,-0.32%,0.47%,-1.16%
COc1ccc(NC(=O)c2ccc(Br)c(C)c2)cc1N1CCN(Cc2ccccc2)CC1,1.57%,0.13%,-0.04%
N#Cc1ccc(CN2CCC(Oc3ccc(NC(=O)c4cccs4)cc3)CC2)cc1,-0.02%,1.99%,4.28%
O=C(NC1CCN(c2ccnc3ccccc23)C1)c1ccc(OC(F)(F)F)cc1 (stereo not given),1.75%,1.97%,2.7%
COc1ccc(N2C(N)=NC(N)=NC2(C)C)cc1,1.65%,3.07%,2.77%
Cc1cc(NCCC(=O)Nc2ccccc2)nc(NCCc2cccnc2)n1,0.51%,2.33%,1.5%
CC(C)(C)NC(=O)COC(=O)c1c2c(nc3ccccc13)C(=Cc1ccc3c(c1)OCO3)CCC2,1.65%,1.17%,0.48%
CCOC(=O)CNC(=O)N1CCN(C(=O)NCC(=O)OCC)CC1,0.06%,0.22%,1.45%
O=C(Nc1ccc(Cl)cc1)Nc1ccc(-c2ccc(-c3nc4ccccc4[nH]3)cc2)cc1,2.4%,3.97%,0.96%
O=C(/C=C/c1ccc(Cl)c(Cl)c1)N1CCN(C(=O)Nc2cccc(C(F)(F)F)c2)CC1,5.23%,4.67%,2.79%
CC(C)N(Cc1ccc(-c2ccc(C(F)(F)F)cc2)cc1)C(=O)Cn1c(SCc2cccc(F)c2F)cc(=O)c2cc(CN3CCCCC3)ccc21,2.18%,1.78%,3.27%
Cc1cccc2nc(-c3ccc(-c4cccc(CNC5CCN(C)CC5)c4)s3)[nH]c12,-2.43%,2.74%,-0.61%
CN1CCN(CC(=O)Nc2cccc(-c3cccc(-c4nc5cc(F)ccc5[nH]4)c3)c2)CC1,0.82%,1.22%,3.51%
COCc1nc(-c2ccccc2)nc(N2CCN(C(=O)NC(C)C)CC2)c1Cc1ccccc1F,8.3%,6.85%,6.8%

Compound,inhibition [1],inhibition [2],inhibition [3]
CC(CN1CCN(C)CC1)C(=O)Nc1ccc(-c2ccc(-c3nc4ccccc4[nH]3)cc2)cc1 (stereo not given),0.19%,3.04%,1.16%
Cn1nccc1C(=O)NCCNCc1cccc(-c2ccc(-c3nc4ccccc4[nH]3)cc2)c1,0.23%,0.79%,-1.98%
CC1(CCN2CCC(c3c[nH]c4cnccc34)CC2)CCCc2c(Br)cccc2C1=O (stereo not given),54.7%,25.4%,95.5%
COc1ccc(OC)c(Cc2c(C)nc3nc(N)nc(N)c3c2C)c1,-0.27%,0.88%,-3.07%
O=C(Nc1ccc(C(F)(F)F)cc1)c1ccc(S(=O)(=O)NC2CCN(Cc3ccccc3)C2)cc1 (stereo not given),5.58%,5.18%,2.71%
O=C(Nc1ccccc1F)NC1CCN(c2ccnc(Nc3ccc(F)cc3)n2)C1 (stereo not given),0.46%,0.72%,0.81%
Oc1ccc(CCNc2nc(NCc3ccccc3-c3ccc(C(F)(F)F)cc3)nc(N3CCCNCC3)n2)cc1,4.27%,2.99%,2.83%
COc1cc(OC)cc(C(=O)Nc2cccc(-c3cn4ccc(C)cc4n3)c2)c1,6.3%,2.27%,5.98%
CN(c1ccc(NC(=O)Nc2cccc(Cl)c2)cc1)c1ccnc(N)n1,-0.39%,1.34%,-0.01%
N#Cc1ccc(-c2cnc3ccc(NCCc4cccnc4)nn23)cc1,-0.81%,-0.84%,0.25%
CC(=O)N1N=C(c2ccc(Cl)cc2)Sc2c1nc(C1CCCCC1)n2C(C)=O,-0.67%,0.1%,-0.39%
CCN(CC)CCN(Cc1ccc(-c2ccc(C(F)(F)F)cc2)cc1)C(=O)Cn1cc(Cc2cnn(C)c2)c(=O)nc1/C=C/c1ccc(F)cc1,1.22%,1.54%,2.56%
CCCCCn1c(Sc2ccc(C#N)c([N+](=O)[O-])c2)nnc1-c1cccc(Cl)c1,5.58%,6.17%,-0.77%
COc1ccc2nc3cc(Cl)ccc3c(NCCCN3CCNCC3)c2c1,3.27%,3.25%,2.39%
Cc1ccccc1Oc1nc2ccccc2nc1SCC(=O)NC(C)C,2.29%,2.25%,-1.86%
COc1ccc2nccc([C@@H](O)CN3CCC(NC(=O)c4cc5c(F)cc(F)cc5[nH]4)CC3)c2c1,18.1%,20.8%,8.41%
Cc1cccc2nc(-c3cccc(-c4cccc(CNCc5cnn(-c6ccccc6)n5)c4)c3)[nH]c12,0.8%,1.43%,2.51%
CCC(=O)c1ccc(-c2ccc(=O)n(CC(=O)N(CCN(CC)CC)Cc3ccc(-c4ccc(C(F)(F)F)cc4)cc3)n2)cc1,0.37%,1.05%,-1.47%
COCn1ncc2cc(-c3cccc(NC(=O)c4csc(NC(C)=O)n4)c3)ccc21,3.31%,1.44%,2.05%
COc1cccc(C2CCN(CCN3CCC(NC(=O)c4ccc(-c5ccc(C(F)(F)F)cc5)cc4)CC3)CC2)c1,4.19%,5.8%,6.6%
Cc1cccc2nc(-c3cccc(-c4cccc(C(=O)NCCc5cn(C)cn5)c4)c3)[nH]c12,-0.8%,-0.53%,0.89%
COc1cccc2cc(C(=O)N[C@@H](CC(C)C)C(=O)N[C@H](/C=N/NC(=O)c3ccccc3)Cc3c[nH]cn3)oc12,2.75%,0.99%,3.92%

# — ChEMBL document CHEMBL3433997, “St. Jude Leishmania screening dataset” (2016)
